# Reference: PubChem BioAssay AID504444 (National Center for Advancing Translational Sciences (NCATS), 2011)
# Among all 360,000 compounds or so, about 7,500 (2.1%) were called active. Entries that show only a call come without a potency. Not shown: some 20% with an inconclusive outcome. The call rests on the fitted dose curve; in most records, active means well fitted inhibition curve with a large enough effect; inconclusive means small, poorly fitted or top-dose-only effect, or effect the other way; inactive means flat fitted curve, though single readings scatter. The full list was thinned out, with actives kept by preference.
# Assay: Nrf2 qHTS screen for inhibitors; further: nearly all actives have a fitted effect of over 60% in size
# Conditions: A549 ARE-Fluc reporter, luciferase luminescence, 18-24 h; series mostly up to 46 µM
# Summary of the method: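 Reporter: ARE-Fluc in A549. Exposure: 18-24 h, 37 °C, 5% CO2, 5% FBS OPTI-MEM. Readouts: fluorescent cytotoxicity (CellTiter-Fluor), then luminescent Nrf2 signal after BugLite.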
# Potency means the concentration at half of the fitted maximal effect.
row,Compound,Potency
1,O=[S+]([O-])(c1ccc(OC(F)(F)F)cc1)N1CCN([S+](=O)([O-])c2ccc3c(c2)OCCO3)CC1,inactive
2,C=Cc1ccc(Cn2c(C(=O)O)c(CNC3CCCC3)c3ccc(C)cc32)cc1,inactive
3,O=C(Nc1c(Br)cc2c(c1Br)Cc1cc([N+](=O)[O-])ccc1-2)C(Cl)Cl,inactive
4,C=CCn1c(=O)c2ccccc2n2c(SCC(=O)N3CCCc4ccccc43)nnc12,inactive
5,Cc1c(NC(=O)Cc2ccccc2)cccc1-c1nc2cccnc2s1,inactive
6,COc1ccc(C2NCCCC2c2ccccc2)cc1 (stereo unspecified),inactive
7,COC(=O)[C@]1(Cc2ccccc2)N[C@H](CN(C)S(=O)(=O)c2ccc(F)cc2)[C@@H]2C(=O)N(Cc3ccccc3)C(=O)[C@@H]21,inactive
8,COc1cccc(-c2nc(CS(=O)(=O)CC(=O)NCCc3ccc(OC)c(OC)c3)c(C)o2)c1,inactive
9,Cc1sc2nc(CC(N)=O)[nH]c(=O)c2c1-c1ccccc1,inactive
10,Cc1oc2ccc(O)c(CN3CCCCC3)c2c1C(=O)Nc1cccc(C(F)(F)F)c1,inactive
11,Cc1ccc(C)c(N2CCN(C(=O)Cn3ncn4cccc4c3=O)CC2)c1,23.1 µM (active)
12,O=C(NCCC(=O)N1O[C@@H]2C=C[C@H]1C2)OCC1c2ccccc2-c2ccccc21,inactive
13,Cc1ccc(C)c(N2CCN(CCCNC(=O)Nc3ccc(Cl)cc3)CC2)c1,inactive
14,CC(C[N+](C)(C)C)OC(N)=O (stereo unspecified),inactive
15,Cc1ccc(-n2c(SCC(=O)N3c4ccccc4Sc4ccccc43)nnc2-c2ccncc2)cc1,inactive
16,Cc1c(Cl)cccc1-c1ccc(CNCCCSc2nnnn2C)o1,inactive
17,O=C1N[C@H](Cc2c[nH]c3ccccc23)COC(=O)[C@H](Cc2ccc(F)cc2)C/C=C\C[C@H]1CC(=O)N(CCO)Cc1ccccc1,inactive
18,O=c1[nH]cnc2c1c(-c1ccccc1)cn2-c1ccc(F)cc1,25.9 µM (active)
19,CC(=O)NC(c1cccs1)c1cc(Br)c2cccnc2c1O (stereo unspecified),inactive
20,CC1(C)Cc2c(cnn2-c2cccc(F)c2)C(NC(=O)c2cc[n+]([O-])cc2)C1 (stereo unspecified),inactive
21,CC(=O)c1nc2ccccc2n1Cc1ccccc1,inactive

row,Compound,Potency
1,Cc1cc(C(=O)NC2CC(C)(C)Cc3c2cnn3-c2ccccc2)n[nH]1 (stereo unspecified),inactive
2,O=C(Nc1nnc(-c2ccccc2)o1)c1cccc(S(=O)(=O)N2CCOCC2)c1,20.6 µM (active)
3,C=CC[C@@H](CC(=O)N[C@H](CO)Cc1ccccc1)C(=O)N[C@H](C)COC(=O)[C@@H](CC=C)Cc1ccc(F)cc1,inactive
4,O=C(NOCc1ccccc1)c1cccc([N+](=O)[O-])c1,inactive
5,C=CCNC(=O)c1ccccc1NC(=O)c1ccc(Cl)c(S(=O)(=O)Nc2cccc(C)c2C)c1,9.2 µM (active)
6,C/C(=N\NC(=O)Cc1ccc(F)cc1)c1ccc(F)cc1,inactive
7,Cc1nn(Cc2ccccc2)c2c1C(c1ccccc1)C(C#N)=C(N)O2 (stereo unspecified),inactive
8,CC(=O)c1cccc(OCc2cc(C(=O)NC(C)Cc3cccnc3)no2)c1 (stereo unspecified),inactive
9,Cc1noc(C)c1-c1ccc2ncnc(NCc3ccc(F)c(F)c3)c2c1,inactive
10,CN1CCC(N(C)C(=O)c2ccc(Cl)c(S(=O)(=O)Nc3ccc(Cl)cc3)c2)CC1,inactive
11,Cc1sc2ncn(CC(=O)NCCCC(=O)N3CCN(c4ccccc4F)CC3)c(=O)c2c1C,inactive
12,CCCn1nnnc1NC(=O)COc1ccc(Cl)cc1C,13 µM (active)
13,CCN(CC)C(=O)[C@H]1C[C@H](CC(=O)NCC23CC4CC(CC(C4)C2)C3)C(=O)N2CCc3c([nH]c4cc(CCC(=O)N(C)C)ccc34)[C@]12C,inactive
14,CC(=O)c1ccccc1NC(=O)C1CC(=O)N(c2ccc3c(c2)OCCO3)C1 (stereo unspecified),inactive
15,Cc1ccc(S(=O)(=O)NCC2CCC(C(=O)N3CCOCC3)CC2)cc1 (stereo unspecified),inactive
16,O/N=C(\C[n+]1ccccc1)c1ccc(Br)cc1,3.66 µM (active)
17,Cc1nc(SCC(=O)NC2CCCCC2C)c(C#N)c(C)c1C (stereo unspecified),inactive
18,O=C(c1ccc(F)cc1)N1CCCC(c2nc(-c3cccs3)no2)C1 (stereo unspecified),inactive
19,O=C(c1ccc2c(=O)n(Cc3ccco3)c(=S)[nH]c2c1)N1CCCC1,inactive
20,COc1ccc(C(F)(F)F)cc1NC(=O)c1sc2nc(-c3cccs3)ccc2c1N,inactive
21,COc1ccc(CCNC(=O)c2cnc3sc(N4CCCCCC4)nn3c2=O)cc1OC,inactive

row,Compound,Potency
1,Cn1c(Cc2cccc3ccccc23)nnc1SCC(=O)N1CCN(c2cccc(Cl)c2)CC1,10.3 µM (active)
2,Cc1ccc(C)c(Cn2c(C)c(CNCc3ccc(F)cc3)c(C(=O)O)c2C)c1,inactive
3,NC(=O)C1CCN(C(=O)c2ccc(C(F)(F)F)cc2)CC1,inactive
4,Cc1ccc(N2CC(c3nnc(Cc4ccccc4Cl)o3)CC2=O)cc1 (stereo unspecified),inactive
5,O=C(/C=C/c1ccccc1)c1ccccc1O,3.66 µM (active)
6,CC(=O)c1c(C)[nH]c(C(=O)OCC(=O)Nc2c(C)cccc2C)c1C,13 µM (active)
7,COc1cccc(Cn2c(SCc3ccc(C(=O)N4CCCCC4)cc3)nc3ccncc32)c1,18.4 µM (active)
8,Cn1c2ccccc2c2c(C(=O)N3CCN(c4ccc(F)cc4)CC3)cn(C3CCCC3)c(=O)c21,25.9 µM (active)
9,O=C(Nc1ccc(S(=O)(=O)NCC2CCCO2)cc1)c1ccc(F)cc1 (stereo unspecified),11.6 µM (active)
10,O=C(CCCn1c(SCC(=O)c2ccccc2)nc2ccccc2c1=O)NCC1CCCO1 (stereo unspecified),inactive
11,COc1cccc(CNC(=O)C2CCC(CNS(=O)(=O)c3cccs3)CC2)c1 (stereo unspecified),inactive
12,Cc1cc2c(cc3c(SCc4cccc(Cl)c4)nnc(C)n32)o1,inactive
13,COc1cc(OC)c(NC(=O)Cc2ccc(-n3c(C)nc4cccnc43)cc2)cc1Cl,inactive
14,COC(=O)Cc1ccc(Oc2ncc(C(F)(F)F)cc2Cl)cc1,inactive
15,COc1ccc(-c2noc(CCC(=O)N(C)c3ccccc3C)n2)cc1,20.6 µM (active)
16,COC(=O)c1ccc(C2CC(=O)Nc3cc(OC)c(OC)cc32)cc1 (stereo unspecified),inactive
17,CCN(CC)CCN(C(=O)c1ccc(S(=O)(=O)N2CCOCC2)cc1)c1nc2cc3c(cc2s1)OCCO3,inactive
18,COc1cccc(Cn2c(SCc3ccc(C(=O)N4CCC(C)CC4)cc3)nc3ccncc32)c1,20.6 µM (active)
19,COc1ccc(NS(=O)(=O)c2ccc(C(=O)Nc3c(C)n(C)n(-c4ccccc4)c3=O)cc2)cc1,inactive
